The record followed here is PubChem BioAssay AID504339 (National Center for Advancing Translational Sciences (NCATS), 2011).

SMILES strings stand for the structures. About 17,000 (4.4%) of roughly 390,000 compounds were called active. About 8% were inconclusive and are not listed. Only a selection was taken, and actives are over-represented in it overall. Unmarked numbers belong to inactive results. Calls come from the whole dose curve; as a rule, active = well fitted inhibition curve with a large enough effect; inconclusive = small, poorly fitted or top-dose-only effect; inactive = no such curve, though single readings can be large or run the other way.
% is set by controls: 0 for no effect and ±100 for the full control effect; potency is the fitted concentration of half-maximal effect.

The assay deals with Lysine-specific demethylase 4A (Homo sapiens) (UniProt O75164). Kind of assay: qHTS Assay for Inhibitors of JMJD2A-Tudor Domain. Note: nearly all actives have a fitted effect of over 50% in size. The settings on record: AlphaScreen JMJD2A-Tudor / H3K4me3 peptide binding; series mostly up to 114 µM; activity change, negative = inhibition: at the top concentration.
Sequence of Lysine-specific demethylase 4A (Homo sapiens) (O75164 whole entry, looked up, the tested form may be a part): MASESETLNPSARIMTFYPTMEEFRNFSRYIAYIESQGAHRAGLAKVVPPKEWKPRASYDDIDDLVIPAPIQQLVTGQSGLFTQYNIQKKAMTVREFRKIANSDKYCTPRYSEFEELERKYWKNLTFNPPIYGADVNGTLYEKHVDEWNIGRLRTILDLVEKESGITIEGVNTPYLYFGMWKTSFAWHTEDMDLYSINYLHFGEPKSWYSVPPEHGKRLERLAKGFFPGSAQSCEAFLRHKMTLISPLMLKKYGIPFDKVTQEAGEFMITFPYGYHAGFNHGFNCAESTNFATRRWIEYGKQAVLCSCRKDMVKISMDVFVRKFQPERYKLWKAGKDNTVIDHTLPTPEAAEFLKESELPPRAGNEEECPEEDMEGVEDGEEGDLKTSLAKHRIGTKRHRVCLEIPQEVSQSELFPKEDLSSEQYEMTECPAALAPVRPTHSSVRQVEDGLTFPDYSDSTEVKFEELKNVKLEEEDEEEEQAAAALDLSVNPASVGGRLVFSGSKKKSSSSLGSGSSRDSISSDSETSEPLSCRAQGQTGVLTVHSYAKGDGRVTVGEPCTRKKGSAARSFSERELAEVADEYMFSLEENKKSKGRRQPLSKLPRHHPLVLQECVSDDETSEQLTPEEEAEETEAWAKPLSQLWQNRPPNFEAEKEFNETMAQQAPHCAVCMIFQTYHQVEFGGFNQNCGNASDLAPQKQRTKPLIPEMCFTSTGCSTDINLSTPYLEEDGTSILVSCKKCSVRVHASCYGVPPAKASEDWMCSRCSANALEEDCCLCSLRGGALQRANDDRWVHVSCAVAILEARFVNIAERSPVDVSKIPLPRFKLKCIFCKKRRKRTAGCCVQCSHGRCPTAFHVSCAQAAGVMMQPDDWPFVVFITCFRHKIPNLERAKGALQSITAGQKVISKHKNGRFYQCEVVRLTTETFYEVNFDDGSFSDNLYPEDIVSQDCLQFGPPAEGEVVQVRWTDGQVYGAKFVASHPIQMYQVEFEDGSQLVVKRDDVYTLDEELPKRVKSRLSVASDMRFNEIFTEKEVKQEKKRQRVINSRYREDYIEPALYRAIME
For `CCCCn1c(CNC(=O)C23CC4CC(CC(C4)C2)C3)nnc1SCC(=O)Nc1ccc(C)cc1`, the “activity change, negative = inhibition” value was -34.3%.
Take `CCOC(=O)C1CCN(Cc2ccc(-c3ccccc3)cc2)CC1`: the Potency is 17.8 µM (active).
In the case of `CCN(CC)S(=O)(=O)c1ccc2c(c1)c(=O)c(C(=O)N1CCN(c3cccc(Cl)c3)CC1)cn2C`, the “activity change, negative = inhibition” value is -31.3%.
As to `O=C(COC(=O)c1ccc(O)cc1)Nc1nccs1`, the “activity change, negative = inhibition” value was -9.93%.
On the same count and under the same terms, under `COc1ccc2c(C)c(CCC(=O)NCc3ccc(OC)c(OC)c3)c(=O)oc2c1` stands -14.2%.
Regarding `Oc1ccccc1/C=N/n1c(-c2cccs2)n[nH]c1=S`, the Potency is 22.4 µM (active).
Turning to `Cc1ccc(-n2c(C)cc(C(=O)CSc3nnc4ccccn34)c2C)cc1`, the “activity change, negative = inhibition” value is -20.1%.
As for `COc1cc(C(=O)CCc2ccc3c(c2)OCO3)cc(OC)c1OC`, the “activity change, negative = inhibition” value is -1.38%.
Consider `COc1ccc(-c2cc(=O)oc3cc(OC(C)C(=O)Nc4ccc(CN5CCOCC5)cc4)ccc23)cc1` (centres undefined), for which the “activity change, negative = inhibition” value was -35.9%.
Turning to `CCOCCCNC(=O)c1ccc2nc(CCc3ccccc3)oc2c1`, the “activity change, negative = inhibition” value was -25.6%.
On the same count and under the same terms, under `CC(C)c1ccc(NC(=S)NC2CC3C=CC2C3)cc1` (centres undefined) stands -10%.
Still for that read-out and setting: the same measure for `Cc1ccc(Cl)cc1NC(=O)NC1COc2ccccc2C1` (centres undefined): -16.9%; for `Cc1ccc(NC2=C(c3ccc(C(F)(F)F)cc3)C(=O)c3ccccc32)cc1F`: -21.9%.
Take `CCOc1ccc(NCCC(=O)c2ccc3c(c2)OCO3)cc1`: the Potency was 39.8 µM (active).
As to `COc1ccc(-n2c(C)cc(C(=O)COC(=O)c3cc(OC)c(OC)cc3NC(=O)c3cccs3)c2C)cc1`, the “activity change, negative = inhibition” value was -16.8%.
Regarding `CC(=O)N1c2ccccc2CC1C(=O)N1CCN(c2ccc(F)cc2)CC1` (centres undefined), the “activity change, negative = inhibition” value is -11.9%.
As for `Cc1ccc(NC(=O)NC(=O)N(C2CCCCC2)S(=O)(=O)c2ccccc2)cc1`, the Potency was 70.8 µM (active).
As for `CCOc1ccccc1OCCCNCc1ccccc1`, the Potency was 5.01 µM (active).
In the case of `COc1ccc(C(CCN2CCOCC2)c2c(OC)cc(OC)c3c2OC(=O)CC3c2ccc(OC)cc2)cc1` (centres undefined), the Potency is 35.5 µM (active).
With `NC(=O)[C@H]1CC2(CC(c3cccc(NC(=O)[C@H]4CCC(=O)N4)c3)=NO2)CN1C(=O)c1ccccc1C(=O)c1ccccc1` (some centres undefined), the Potency is 89.1 µM (active).
For the molecule `COC(=O)CCNC(=O)c1ccc2[nH]c(C)c(C)c2c1`, the “activity change, negative = inhibition” value was -9.59%.
The same measure, in the same setting: under `CN(C(=O)CSc1nc2ccccc2n1Cc1ccccc1C#N)c1ccccc1` stands -17.2%; under `O=C(/C=C/c1ccccc1)Nc1cc(-c2nc3cc(Cl)ccc3o2)ccc1Cl`, 1.49%.
Regarding `COc1cccc(C(=O)NC2=NC(c3ccc(N(C)C)cc3)CC(=O)N2)c1` (centres undefined), the “activity change, negative = inhibition” value is -21.2%.
On the same count and under the same terms, under `O=C(c1cccc(Cl)c1)N1CCN(CCc2ccncc2)CC1` stands -0.662%; under `CCC1(C)Cc2c(sc3[nH]c(=S)n(Cc4ccccc4)c(=O)c23)CO1` (centres undefined), -32.6%.
`COc1ccc(-c2nc(CN3CCC(C(=O)NCc4ccccc4)CC3)c(C)o2)cc1OC`: the “activity change, negative = inhibition” value is -5.72%.
Same read-out and setting: the same measure for `Cc1ccc(F)cc1S(=O)(=O)N1CCC(c2nc3ccccc3s2)CC1`: 8.18%.
As for `O=C(CS(=O)(=O)c1cccc2nsnc12)N1CCN(c2cccc(Cl)c2)CC1`, the “activity change, negative = inhibition” value is -21.6%.
